Compound activity deposited in PubChem BioAssay by National Center for Advancing Translational Sciences (NCATS).
IMPase cell inh: cell-permeable inhibitors of inositol monophosphatase (IMPase); P97697; 120,000 tested, under 10 active; AID 901; inhibition (IP1 accumulation), % at 46.1 µM; CHO-M1 cells, IP1 accumulation, HTRF TR-FRET ratio; active means well fitted curve in the direction sought with a large enough effect in the signal ratio, not every such curve was filed as active; inconclusive means small, poorly fitted or top-dose-only effect, or a change in a side signal; inactive means no such curve, though single readings can be large or run the other way; the % refers to the signal ratio;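 further: cells stimulated with carbachol in lithium chloride buffer; plate controls were DMSO basal wells for no effect and reference inhibitor wells for full effect; higher means more IMPase inhibition seen as more IP1 and lower FRET ratio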
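Cellular IMPase inhibition is scored as a rise in cytosolic IP1, detected by competitive TR-FRET between d2-labelled IP1 and a europium anti-IP1 antibody. M1-expressing CHO cells were stimulated with carbachol for 30 min at 37C, with lithium (50 mM LiCl) present in the buffer.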
PNC inhibitor: blocks assembly of the perinucleolar compartment; PC3M PTB-GFP, PNC prevalence imaging, 16 h; stronger effect = lower value; activity change (PNC), negative = inhibition, % at 10 µM; 3.1% of 140,000 active; AID 2417;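 active means readout at or below -70, meaning at least 70% loss of cells showing the perinucleolar compartment, a nuclear body marking cancer cells; inconclusive means readout between -30 and a set limit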;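 further: plate controls were DMSO wells for no effect and camptothecin positive control wells for full effect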
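Compounds are pinned in duplicate onto adhered PC3M cells stably expressing GFP-tagged PTB and incubated 16 h at 37 C. Cells are then fixed, nuclei stained with Hoechst, and PNC-positive cells counted.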
IMPase Li cell: IMPase inhibition in cells with lithium potentiation. CHO-M1 cells, IP1 TR-FRET (IP-One), carbachol + lithium. Potency, µM (doses to about 59.4 µM), inactives show at the top dose activity, negative = IMPase inhibition, most hits filed as inhibitors. 0.35% of 210,000 active. AID 1457; active means well fitted inhibition curve with a large enough effect; inconclusive means small, poorly fitted or top-dose-only effect; inactive means no such curve, though single readings can be large or run the other way;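 further: IP1 builds up when IMPase is blocked and the TR-FRET signal falls; potency means the concentration at half of the fitted maximal effect; plate controls were basal vehicle for no effect and high inhibitor control for full effect; nearly all actives have a fitted effect of over 50% in size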
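CHO-M1, 2000 cells/well, 16–30 h culture; cpd + low Li+, 30 min 37C; lysis with d2-IP1/Eu-anti-IP1 Ab, 10 min RT; TR-FRET 665/620 ratio and 620 channel; AC50 via Hill.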
ALDH1A1 block: ALDH1A1 (human) enzyme inhibition; P00352; Purified ALDH1A1, NADH fluorescence, propionaldehyde substrate; Potency, µM (highest dose often 75.3 µM), for the others: at the top dose activity, negative = inhibition, most hits filed as inhibitors; 7.3% of 220,000 active;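 further: potency means the concentration at half of the fitted maximal effect; plate controls were no enzyme wells and a reference inhibitor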
Target sequence (P00352 whole entry, looked up): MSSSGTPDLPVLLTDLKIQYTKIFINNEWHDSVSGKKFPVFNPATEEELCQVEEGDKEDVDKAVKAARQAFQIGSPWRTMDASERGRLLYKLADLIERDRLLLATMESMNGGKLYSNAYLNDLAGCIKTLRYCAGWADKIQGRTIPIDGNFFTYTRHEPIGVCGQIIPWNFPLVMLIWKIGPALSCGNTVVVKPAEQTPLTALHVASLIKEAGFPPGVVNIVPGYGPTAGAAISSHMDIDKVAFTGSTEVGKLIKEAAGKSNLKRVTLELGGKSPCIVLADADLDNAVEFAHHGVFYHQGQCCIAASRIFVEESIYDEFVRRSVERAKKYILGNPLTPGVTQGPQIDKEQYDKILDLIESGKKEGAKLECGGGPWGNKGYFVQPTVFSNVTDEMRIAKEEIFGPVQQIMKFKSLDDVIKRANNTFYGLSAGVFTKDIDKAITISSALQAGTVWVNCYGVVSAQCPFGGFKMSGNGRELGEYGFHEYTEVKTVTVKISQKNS
HPGD block: inhibitors of human 15-hydroxyprostaglandin dehydrogenase (HPGD); P15428; purified HPGD, NADH fluorescence kinetic, PGE2 substrate; 4.3% of 150,000 active; Potency, µM, for inactives: top-dose activity change, negative = inhibition, actives largely listed as inhibitors; further: potency means the concentration at half of the fitted maximal effect
Target sequence (P15428 whole entry, looked up): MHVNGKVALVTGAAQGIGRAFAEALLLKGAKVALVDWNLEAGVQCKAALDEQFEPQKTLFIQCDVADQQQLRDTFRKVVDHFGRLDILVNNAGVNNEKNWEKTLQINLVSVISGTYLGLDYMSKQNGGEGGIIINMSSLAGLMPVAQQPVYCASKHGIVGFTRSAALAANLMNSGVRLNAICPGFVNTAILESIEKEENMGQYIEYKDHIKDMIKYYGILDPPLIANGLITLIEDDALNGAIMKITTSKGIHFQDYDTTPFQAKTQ
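20 nM HPGD preincubated 15 min at room temperature with compound in 50 mM Tris-HCl pH 8, 0.01% Tween 20. Started with 1 mM NAD+ and 30 uM prostaglandin E2; NADH fluorescence (360/450 nm) read 5 times over 30-s intervals, last minus first.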
An asterisk follows results filed as active; ? = inconclusive; . = no result shown; [ ] = dose if it differs, or a comment. Most compounds without a hit are left out; they make up all but 11% or so of the library. Unless noted, the call rests on the fitted dose curve; in most records, active means well fitted inhibition curve with a large enough effect (not every such curve was filed as active); inconclusive means small, poorly fitted or top-dose-only effect, or another doubt; inactive means no such curve, though single readings can be large or run the other way. Unless noted, on the % scale 0 is the no-effect control and ±100 the full control effect.

SMILES	IMPase cell inh	PNC inhibitor	IMPase Li cell	ALDH1A1 block	HPGD block
Cc1nc2cnc(Oc3ccccc3)nc2n(CCc2ccccc2)c1=O	.	.	12%	?	-3%
N#C/C(=C\Nc1ccccc1O)c1nc2ccccc2o1	.	22	18%	?	-29%
COc1ccc(-c2nc3cnc(Oc4cccc(Cl)c4)nc3n(CCC#N)c2=O)cc1	.	.	5µM*	?	.
COc1ccc(NC(=O)c2cccc(C(=O)Nc3ccc(OC)cc3)n2)cc1	.	.	-7%	-1%	.
CCOc1ccc2nc(NC(=O)CSC3=NCCS3)sc2c1	15	?	25%[38.3 µM]	25µM*	-21%
COC(=O)c1c(-c2cccc(C)c2)csc1N	2	12	3%[38.3 µM]	16%	-27%
CC(O)CNc1ccc(-c2nn(C)c(=O)c3ccccc23)cc1[N+](=O)[O-] (configuration not stated)	.	.	8%	7.9µM*	.
CCCCCCCCCCCCCCC[C@@H](O)[C@H](CO)NC(=O)CCCCCCC	.	.	1%	-9%	-4%
Cc1csc(NC(=O)CSc2nnc(-c3ccc(S(=O)(=O)N4CCCC4)cc3)o2)n1	0	3	-1%[38.3 µM]	8%	-8%
Cc1ccc(S(=O)(=O)Nc2cccc3cccnc23)cc1	-1	?	5%[38.3 µM]	?	-26%
Cc1cc(=O)[nH]c(N=N/C(=N/Nc2ccc(O)cc2)c2ccccc2)n1	28	-4	121%[38.3 µM]	14µM*	32µM*
COc1ccc2[nH]cc(CCNc3nc(-c4ccc(N(C)C)cc4)nc4ccccc34)c2c1	.	.	-2%	?	.
CC1(C)CC(=O)C(C=Nc2ccc(N)cc2)=C(O)C1	.	.	7%	11µM*	.
CCOc1ccc(NC(=O)c2sc3ccccc3c2Cl)cc1	-3	.	.	.	.
O=C(c1ccco1)N1CCC2(CCCN(C(c3ccccc3)c3ccccc3)C2)CC1	.	.	29%	?	-10%
C=CCCCCCCCCCCCc1ccco1	.	.	-2%	?	0.79µM*
COc1ccccc1C(=O)NC(=S)Nc1cc(C(=O)O)ccc1C	.	.	3%	14µM*	.
Cc1ccnc(NC(=O)Nc2ccc(Br)cc2Cl)c1	.	.	4%	4%	.
O=C(c1cc2ncc(CCCl)cn2n1)N1CCCCCC1	.	20	-9%	?	1µM*
COc1cccc(C2(c3cccc(OC)c3)CC2C(=O)Nc2ccc(F)cc2)c1 (configuration not stated)	.	-20	5%	-9%	-5%
N#Cc1cc2ccccc2nc1SCc1ccccn1	2	-5	-17%[38.3 µM]	-7%	25µM*
O=C(c1cc(-c2cccs2)on1)N1CCN(c2ccc(F)cc2)CC1	1	-12	-4%[38.3 µM]	-6%	-16%
Cc1ccc(S(=O)(=O)N2CCOCC2)cc1NC(=O)CNC1CCCC1	.	.	.	-4%	.
C/C=C\C1=C(CO)C(=O)C2O[C@]2(CC=C(C)C)C1=O (some centres not stated)	.	.	.	-1%[13.5 µM]	.
Cc1ccc(-n2ncc3c(=O)n(CC(=O)NCc4ccco4)cnc32)cc1	-2	-100*	-5%	7%	-20%
SMILES	IMPase cell inh	PNC inhibitor	IMPase Li cell	ALDH1A1 block	HPGD block
COc1cccc(C(=O)/C=C/Nc2ccc(S(=O)(=O)Nc3onc(C)c3C)cc2)c1	-7	?	15%	?	?
CCCCNC(=O)CSc1nc2ccccc2n1S(=O)(=O)c1ccc(Br)cc1	.	-2	-4%	10%	2.5µM*
CC1CN(c2snnc2C=C2C(=O)OC(C)(C)OC2=O)CC(C)O1 (configuration not stated)	.	.	7%	20µM*	.
O=C(Nc1ccc(F)cc1)C(c1ccccc1)N1CCN(C(=O)c2ccco2)CC1 (configuration not stated)	4	36	16%[38.3 µM]	5µM*	-18%
CCOc1cc(S(=O)(=O)NC2CCCCCC2)ccc1F	0	26	52%[38.3 µM]	3.2µM*	25µM*
COc1ccc(/C=C(\CC(=O)O)c2nc3ccccc3o2)cc1	.	.	5%	-11%	.
COc1ccc(C(=O)O/N=C(/C)c2cccs2)cc1	-4	-19	16%[38.3 µM]	-2%	-9%
COc1ccc(CCN(C)CCCC(C#N)(c2cc(OC)c(OC)c(OC)c2)C(C)C)cc1OC (configuration not stated)	.	-115*	12%	-3%	-2%
COc1ccc(/C=C/C(=O)OCCC(C)C)cc1	.	.	7%	-5%	-19%
CC(C)(C)c1ccc(S(=O)(=O)O/N=C2/CCCCC2c2ccc([N+](=O)[O-])cc2[N+](=O)[O-])cc1 (configuration not stated)	7	21	46%[38.3 µM]	5.6µM*	-18%
COc1ncc2nc(-c3ccccc3)c(=O)n(C[C@H]3CCCO3)c2n1	.	.	-6%	?	?
O=C(COC(=O)CCC(=O)c1ccc(F)cc1)Nc1ccc(N2CCOCC2)cc1	-3	-4	4%[38.3 µM]	-10%	18µM*
O=C(N/N=C/c1cccc(O)c1)c1ccc(COc2ccccc2Br)cc1	.	-124*	19%	-15%	?
CCn1cc(C(=O)OCC(=O)c2cc(C)n(-c3ccc(OC(F)F)cc3)c2C)c(=O)c2ccc(C)nc21	.	?	10%	10µM*	-8%
Cc1ccc(/C=C/C(=O)O)cc1S(=O)(=O)NCc1ccco1	.	.	-6%	?	.
O=C(N/N=C\c1ccc(-c2ccc([N+](=O)[O-])cc2)o1)C1COc2ccccc2O1 (configuration not stated)	.	?	?	0%	20µM*
O=C(c1ccco1)[C@@H]1[C@@H]2C(=O)N(c3ccc(F)cc3)C(=O)[C@@H]2C2c3ccccc3C=CN21 (some centres not stated)	-12	1	-10%[38.3 µM]	13µM*	32µM*
CCn1cc(NC(=O)CCl)c(C)n1	.	.	2%	4.5µM*	.
CC(=O)N1CCN(C)CC1	-1	.	-7%	-7%	-12%
O=C(CCN1C(=O)c2ccccc2C1=O)Nn1cnnc1	2	34	3%[38.3 µM]	-2%	-3%
COc1ccccc1CN1CC2(CCN(C(=O)c3cnccn3)CC2)C1	.	.	1%	3%	-2%
COc1ccc(CCNC(=O)C2CCN(C(=O)c3cccs3)CC2)cc1	.	.	2%	0.4µM*	.
CCOC(=O)Cc1ncccc1C(=O)Nc1ccc(Oc2ccccc2)cc1	.	.	3%	8%	.
CCN1C(=O)/C(=C\c2ccco2)C(C(=O)OC)=C1C	7	-1	4%[38.3 µM]	-10%	-5%
COc1cccc(NCc2cc3c(C(C)(C)C)nn(-c4ccccc4)c3[nH]c2=O)c1	-3	35	27%[38.3 µM]	13µM*	?
COc1ccc(S(=O)(=O)Nc2nnc(C(C)(C)C)s2)cc1	3	?	-7%[38.3 µM]	10µM*	10µM*
O=C(/C=C\c1ccc(-c2cccc([N+](=O)[O-])c2)o1)N1CCOCC1	.	.	15%	?	.
O=C(Nc1ccccc1)Nc1cccc(C(F)(F)F)c1	.	.	14%	-2%	.
